From PubChem BioAssay (NCATS)
Inconclusive results are not listed. More than one record can exist for a structure, and the calls need not agree. Active and inactive are the calls of the source. Calls come from the whole dose curve; as a rule, active = well fitted curve in the direction sought with a large enough effect; inconclusive = small, poorly fitted or top-dose-only effect, or another doubt; inactive = no such curve, though single readings can be large; an effect the other way counts as inactive or inconclusive. *1 amine or outer side, *2 acyl side, *3 side chain or, on linkers, in order; H or OH if unused. Where a SMILES comes first, the peptide text is derived from it. Bridges are numbered along the chain shown (N, C = ends). [ ]: non-standard residue; d: D form. The star is where a group is joined. pTerphenylCO(4''-OnC5H11) = CCCCCOc1ccc(-c2ccc(-c3ccc(C(=O)*)cc3)cc2)cc1; Orn(4R-OH,5R-OH) = O=C([C@H](C[C@@H](O)[C@@H](O)N[*:3])N[*:1])[*:2]; hTyr(3S-OH,4S-OH) = N[C@H](C(=O)O)[C@H](O)[C@@H](O)c1ccc(O)cc1; Pro(3S-OH,4S-Me) = C[C@H]1CN[C@H](C(=O)O)[C@H]1O; Hyp = O=C(O)[C@@H]1C[C@@H](O)CN1

Key:
[1] = molecular target: Glutathione peroxidase 1 (Homo sapiens) (UniProt P07203); test: Primary qHTS Assay for Inhibitors of Recombinant Selenoprotein Glutathione Peroxidase 1 (GPX1) (AID 1845191); conditions: recombinant GPX1, GR-coupled NADPH fluorescence, 15 min; series mostly up to 48.8 µM; note: nearly all actives have a fitted effect of over 65% in size
Outline: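 10 nM GPX1 + cpd, 30 min RT; start w/ 1 mM GSH, 0.5 mM cumene hydroperoxide, 0.5 mM NADPH, 100 nM GR, 0.01% BSA; buffer 50 mM Tris-HCl pH 7.5, 2 mM EDTA, 150 mM NaCl; Fl 340/450, 0 & 15 min.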

[2] = Primary fluorescence-based thiol-reactive (MSTI) qHTS assay for identification of artifact compounds. (AID 1845221); conditions: MSTI thiol-reactivity probe, 1 h; series mostly up to 53.8 µM; note: nearly all actives have a fitted effect of over 65% in size; note: potency is the fitted concentration of half-maximal effect
Outline: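 Compounds were incubated 1 h at room temperature in the dark with the MSTI probe (4 uM) in PBS pH 7.4, 2% DMSO. Signals were normalized between Acetyl-MSTI and MSTI.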

[3] = test system: Nanoluciferase (engineered Oplophorus gracilirostris luciferase); test: Primary Nanoluciferase (NLuc) qHTS assay for identification of artifact compounds. (AID 1845222); conditions: NLuc-conditioned medium, Nano-Glo luminescence, 5 min; series mostly up to 54.1 µM
Outline: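 Compounds are pinned into diluted (1:55) conditioned medium of NLuc-expressing S16 cells and held 15 min at room temperature protected from light. Nano-Glo substrate follows, and luminescence is read 5 min later.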

[4] = Primary redox qHTS assay for identification of artifact compounds. (AID 1845223); conditions: Amplex Red/HRP redox cycling with DTT, fluorescence; series mostly up to 53.8 µM
Outline: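 Amplex Red (25 uM) and HRP (250 mU/mL) in HBSS, with compounds for 15 min, then 250 uM DTT for 30 min, room temperature, dark. Fluorescence 525/598 nm read; normalized to DMSO and 10 uM DA3003; Hill fit.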

[5] = molecular target: Luciferin 4-monooxygenase (Photinus pyralis) (UniProt P08659); test: Primary firefly luciferase (FLuc) qHTS assay for identification of artifact compounds. (AID 1845220); conditions: purified firefly luciferase, luminescence, 5 min; series mostly up to 54.1 µM; note: nearly all actives have a fitted effect of over 60% in size
Outline: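 Cell-free, 1536-well qHTS. Buffer pH 7.6 with 0.01% Tween-20 and 0.05% BSA; 10 uM D-luciferin, 10 uM ATP; 10 nM P. pyralis luciferase; luminescence after 5 min.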

[6] = molecular target: Phospholipid hydroperoxide glutathione peroxidase GPX4 (Homo sapiens) (UniProt P36969); test: Primary qHTS Assay for Inhibitors of Recombinant Selenoprotein Glutathione Peroxidase 4 (GPX4) (AID 1845192); conditions: recombinant GPX4, GR-coupled NADPH fluorescence, 15 min; series mostly up to 50 µM; note: nearly all actives have a fitted effect of over 65% in size; note: potency is the fitted concentration of half-maximal effect
Outline: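 NADPH consumption, followed by fluorescence at 340/450 nm between 0 and 15 min, reports GPX4 activity via coupled glutathione reductase (100 nM). Enzyme 200 nM was pre-exposed to compound 30 min; 0.5 mM cumene hydroperoxide and 1 mM GSH served as substrates.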

Measured: Potency

Phospholipid hydroperoxide glutathione peroxidase GPX4 (Homo sapiens), sequence (P36969 whole entry, looked up): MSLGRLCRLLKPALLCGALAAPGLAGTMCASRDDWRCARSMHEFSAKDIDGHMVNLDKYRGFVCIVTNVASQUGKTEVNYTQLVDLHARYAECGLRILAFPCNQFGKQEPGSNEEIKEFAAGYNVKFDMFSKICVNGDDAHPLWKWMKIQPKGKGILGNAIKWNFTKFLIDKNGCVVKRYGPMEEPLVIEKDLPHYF
Glutathione peroxidase 1 (Homo sapiens), sequence (P07203 whole entry, looked up): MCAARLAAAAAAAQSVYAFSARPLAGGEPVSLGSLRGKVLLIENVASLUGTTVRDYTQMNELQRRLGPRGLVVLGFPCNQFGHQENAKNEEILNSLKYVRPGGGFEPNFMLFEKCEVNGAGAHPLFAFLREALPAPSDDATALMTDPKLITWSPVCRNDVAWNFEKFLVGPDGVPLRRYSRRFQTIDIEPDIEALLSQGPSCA

C=C(C(=O)O[C@H]1C/C(C)=C/CC/C(CO)=C/[C@H]2OC(=O)C(=C)[C@H]12)C(O)CO (stereo not given in full)
inactive: [1] | [2] | [3] | [4]

Cn1sc(=O)n(Cc2ccccc2)c1=O
inactive: [1] | [2] | [4]

O=C([C@@H](Cc1cccc(C(F)(F)F)c1)NS(=O)(=O)c1cc(F)c2c(c1)CCNC2)N1CCCC1
not listed: [6]
inactive: all other assays above

CN[C@@H]1[C@H](O[C@H]2[C@H](O[C@@H]3[C@@H](O)[C@H](O)[C@@H](N=C(N)N)[C@H](O)[C@H]3N=C(N)N)O[C@@H](C)[C@]2(O)CO)O[C@@H](CO)[C@H](O)[C@H]1O
inactive: [1] | [5] | [2] | [4]

Cc1cc(-c2cnc(N)c3c(-c4ccc5scnc5c4)csc23)n(C)n1
not listed: [6]
inactive: all other assays above

C=C[C@@]12COC(=O)C(=C)[C@@H]1[C@@H](O)[C@H](C(=C)C(=O)OC)[C@@H](O)C2
not listed: [6]
inactive: all other assays above

Cc1cc(CS(=O)(=O)c2ccccc2)cc(OCc2ccc(CN3CCCC3CO)cc2)c1 (stereo not given)
inactive: [1] | [5] | [2] | [4]

CC[C@@H]1C[C@]1(NC(=O)[C@@H]1C[C@@H]2CN1C(=O)[C@H](C(C)(C)C)NC(=O)OCC(C)(C)CCCCc1cccc3c1CN(C3)C(=O)O2)C(=O)NS(=O)(=O)C1CC1
not listed: [6]
inactive: all other assays above

Cn1ncnc1[C@H]1c2n[nH]c(=O)c3cc(F)cc(c23)N[C@@H]1c1ccc(F)cc1
not listed: [6]
inactive: all other assays above

C[C@@H](N[C@H]1CCCC[C@@H]1NC(=O)c1ccc(Cl)cc1)c1cccc2ccccc12
inactive: [1] | [2] | [3] | [4]

CN(C)C(=O)Nc1cc(-c2ccccc2)ccc1N(C)C
inactive: [1] | [4]
active: [2] 2380 nM

O=S(=O)(Cc1ccccc1)Nc1ccc(-c2ccc3c(cnn3-c3ccc(F)cc3)c2)c(C(F)(F)F)c1
not listed: [6]
inactive: all other assays above

CCCn1cc2c(nc(NC(=O)Nc3ccc(OC)cc3)n3nc(-c4ccco4)nc23)n1
inactive: [1] | [5] | [3] | [4]

CC(=O)NC(C(=O)O[C@H]1CCC(C)(C)[C@@H]2CC=C3C(=O)OCC3(O)[C@@]12C)C(C)C (stereo not given in full)
not listed: [6]
inactive: all other assays above

Cc1ccc(C2(O)CCN(CCCC(=O)c3ccc(F)cc3)CC2)cc1
inactive: [6]

CC(=O)S[C@@H]1CC2=CC(=O)CC[C@]2(C)[C@H]2CC[C@@]3(C)[C@@H](CC[C@@]34CCC(=O)O4)[C@H]12
inactive: [6]

O=C(Nc1ccccc1Br)NC1CCN(c2ccc(C(F)(F)F)cn2)C1 (stereo not given)
not listed: [1]
inactive: all other assays above

CCn1c(-c2nonc2N)nc2c(C#CCO)ncc(OCCCN)c21
not listed: [1]
inactive: all other assays above

C[C@H]1C[C@@H]2[C@H]([C@@H](O)C[C@@]3(C)[C@H]2CC[C@]3(O)C(=O)COC(=O)CCC(=O)O)[C@@]2(C)C=CC(=O)C=C12
inactive: [6]

CCOc1ccc(S(=O)(=O)N2CCCCCC2)c2ccccc12
not listed: [1]
inactive: all other assays above

CC[C@@H](Nc1c(Nc2cccc(C(=O)N(C)C)c2O)c(=O)c1=O)c1cc(C(C)C)co1
active: [2] 2380 nM
not listed: [1]
inactive: all other assays above

COc1cc(F)c(F)c(Nc2ccc(I)cc2F)c1NS(=O)(=O)C1(CC(O)CO)CC1 (stereo not given)
inactive: [6] | [5] | [2] | [3]

C=C1/C(=C/C=C2\CCC[C@]3(C)[C@@H]([C@H](C)/C=C/[C@H](O)C4CC4)CC[C@@H]23)C[C@@H](O)C[C@@H]1O
inactive: [6] | [5] | [2] | [3]

NCCCC[C@H](NC(=O)[C@@H]1CCCN1C(=O)[C@@H]1CSSC[C@H](N)C(=O)N[C@@H](Cc2ccc(O)cc2)C(=O)N[C@@H](Cc2ccccc2)C(=O)N[C@@H](CCC(N)=O)C(=O)N[C@@H](CC(N)=O)C(=O)N1)C(=O)NCC(N)=O
active: [6] 17.8 µM

CC1(C)CCCC2(C)C1C(OC(=O)/C=C/C=C/C=O)C=C1COC(=O)C12O (stereo not given)
inactive: [6] | [5] | [2]

Cc1cc2c(F)c(Oc3ncnn4cc(OCC(C)OC(=O)C(C)N)c(C)c34)ccc2[nH]1 (stereo not given)
inactive: [6] | [5] | [2] | [3]

C=CC(=O)Nc1cc(-n2c(=O)ccc3cnc4ccc(-c5ccc(NS(C)(=O)=O)cc5)cc4c32)ccc1C
not listed: [1]
inactive: all other assays above

Oc1cccc(-c2c3nc(c(-c4cccc(O)c4)c4ccc([nH]4)c(-c4cccc(O)c4)c4nc(c(-c5cccc(O)c5)c5ccc2[nH]5)CC4)C=C3)c1
inactive: [6]

CS(=O)(=O)Nc1cc2occ(NC=O)c(=O)c2cc1Oc1ccccc1
18 µM (active) and inactive: [6]

CC[C@@H](C)Nc1cc(C(=O)NC2CC3CC[C@@H](C2)N3c2ccc(C(=O)C3CC3)cn2)c(C)cc1C(N)=O (stereo not given in full)
active: [6] 2.55 µM
inactive: [5] | [2] | [3]

CCCCCOc1ccc(-c2ccc(-c3ccc(C(=O)N[C@H]4C[C@@H](O)[C@@H](O)NC(=O)[C@@H]5[C@@H](O)[C@@H](C)CN5C(=O)[C@H]([C@@H](C)O)NC(=O)[C@H]([C@H](O)[C@@H](O)c5ccc(O)cc5)NC(=O)[C@@H]5C[C@@H](O)CN5C(=O)[C@H]([C@@H](C)O)NC4=O)cc3)cc2)cc1 ({pTerphenylCO(4''-OnC5H11)}-[Orn(4R-OH,5R-OH)]T[Hyp][hTyr(3S-OH,4S-OH)]T[Pro(3S-OH,4S-Me)]; lactam 1-C)
not listed: [1]
inactive: all other assays above

O=C1COc2nccc(-c3ccccc3F)c2CN1Cc1cc(C(F)(F)F)cc(C(F)(F)F)c1
not listed: [1]
inactive: all other assays above

CC(=O)O[C@@H]1CC2C(C)(C)C(=O)C=C[C@]2(C)C2CC[C@@]3(C)[C@H](c4ccoc4)OC(=O)[C@H]4O[C@]43[C@@]21C (stereo not given in full)
inactive: [6] | [5] | [2] | [3]
